# Only some compounds are listed: those with a hit (about 3.2% of all), similar ones and a draw of the others.
# Rv3671c inh – inhibitors of M. tuberculosis serine protease Rv3671c; AID 2606; actives 0.048% (n = 320,000); inhibition, % at 5.96 µM; in the data active = inhibition above about 38%;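 also: extracellular domain of Rv3671c used as enzyme; 0% = enzyme with DMSO and 100% = no enzyme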
# PriA SSB inh – blocks PriA binding to SSB C-terminal tail | AlphaScreen SSBct-PriA binding, biotinylated peptide | AID 1272365 | inhibition, % at 33 µM | actives 0.6% (n = 430,000); in the data active = inhibition mostly above about 37%, no sharp cut-off; inactive = mostly below about 20%;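 also: plate controls were negative control peptide for no effect and reference peptide for full effect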
# Mtb betalactam – beta-lactam sensitization of Mtb H37Rv; M. tuberculosis H37Rv growth with meropenem, percent inhibition; actives 0.27% (n = 330,000); inhibition, % at 25 µM; call rule not given here;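 also: growth measured after seven days incubation then overnight dye step; 0% = bacteria only wells and 100% = bacteria with antibiotic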
# Mtb FBA inh – inhibits M. tuberculosis FBA enzyme; P9WQA3; purified M. tuberculosis FBA, fluorescence read-out; inhibition, % at 1 µM; actives 2.3% (n = 360,000); AID 588726; in the data active = inhibition above about 27%;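 also: 0% = vehicle and 100% = reference inhibitor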
# Target sequence (P9WQA3 whole entry, looked up): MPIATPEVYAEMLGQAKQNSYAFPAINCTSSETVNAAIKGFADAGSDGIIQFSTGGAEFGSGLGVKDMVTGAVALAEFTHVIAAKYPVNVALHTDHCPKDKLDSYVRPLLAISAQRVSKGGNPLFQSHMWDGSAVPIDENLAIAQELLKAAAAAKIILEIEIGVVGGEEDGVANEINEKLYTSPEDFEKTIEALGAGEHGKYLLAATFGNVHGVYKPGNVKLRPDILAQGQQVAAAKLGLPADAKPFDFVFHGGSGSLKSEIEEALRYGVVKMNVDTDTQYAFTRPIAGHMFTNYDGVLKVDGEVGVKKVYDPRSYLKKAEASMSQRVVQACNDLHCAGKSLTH
# UGM FP inh – Mtb UDP-galactopyranose mutase inhibition | P9WIQ1 | purified UGM, fluorescence polarization probe displacement | inhibition, % at 10 µM | actives 0.06% (n = 320,000); in the data active = inhibition above about 10%, passing the limit was not always enough; inconclusive = no clear call, values can overlap the other calls
# GDH-TPI inh – inhibits GDH-TPI coupling enzymes, artifact for Mtb FBA screen. GDH-TPI coupled enzyme counterscreen, NADH absorbance. inhibition, % at 4.8 µM. actives 1.2% (n = 360,000). AID 588335; in the data active = inhibition above about 30%;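 also: 0% = DMSO wells and 100% = wells lacking the enzyme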
# Numbers without * were called inactive; i = inactive; u = inconclusive; x = no result given; + = active, no number.
SMILES,Rv3671c inh,PriA SSB inh,Mtb betalactam,Mtb FBA inh,UGM FP inh,GDH-TPI inh
C/C(=N\NC(=O)c1ccccc1)c1ccc(N2CCOCC2)cc1,4,x,9,-10,0,31*
CCn1nc(C(C)C)cc1C(=O)O,x,2,x,x,x,x
COc1ccc(C(C#N)=Cc2ccc(NC(C)=O)cc2)cc1,x,-3,x,2,x,40*
CCCN1CCCc2cc(CCNC(=O)C(=O)Nc3ccc(C)c(C)c3)ccc21,x,36,x,x,x,x
O=C(N/C(=C\c1ccc(Br)cc1)c1nc2ccccc2[nH]1)c1ccco1,8,-4,-3,2,1,47*
CCOc1ccc(/C=N/NC(=S)Nc2c(C)cccc2C)cc1,-9,x,2,2,0,32*
CCOc1ccc(OCC)c(S(=O)(=O)Nc2ccc(Nc3ccc(-n4ccc(C)n4)nn3)cc2)c1,x,-5,x,x,x,x
O=S1(=O)N=C(Nc2nc3c(s2)CCCC3)c2ccccc21,-1,-7,88,1,1,36*
O=C(NCCO)N1c2ccccc2Sc2ccccc21,-1,-7,-6,2,1,-2
O=c1cccnn1CCNS(=O)(=O)Cc1ccccc1,x,-2,x,x,x,x
COc1ccc(CCNc2nnc(-c3ccc(C)cc3)c(=O)[nH]2)cc1OC,x,4,x,x,x,x
COc1ccc(OC)c(C2C(C(C)=O)=C(O)C(=O)N2c2ccc(F)cc2)c1 (stereo not given),-4,-8,9,-2,-2,37*
CC[n+]1c(/C=C/N(C)c2ccccc2)oc2ccc(F)cc21,-40,1,-2,-1,1,42*
O=C(NNC(=O)c1ccncc1)Nc1ccc(N=Nc2ccccc2)cc1,x,-6,x,-2,x,37*
O=C1C(=O)N(CCO)C(c2ccc(Br)cc2)/C1=C(\O)c1ccccc1 (stereo not given),-3,x,0,2,1,33*
CCOC(=O)Cc1c(C)c2c(O)cc(O)cc2oc1=O,-1,4,-7,121*,1,19
CN(CC(=O)NCCOc1ccc(F)cc1)c1nc2c(Cl)cccc2s1,x,-8,x,x,x,x
COc1cc(/C=N/NC(=O)CC#N)cc(Br)c1O,-10,x,0,+,-2,15
C/C(=C\C=C\c1ccccc1)C(=O)c1c(C)cc(C)[nH]c1=O,1,5,0,-2,3,47*
COc1cc(/C=N/NC(=O)c2ccc([N+](=O)[O-])cc2Cl)cc(Br)c1O,-10,x,8,-5,1,42*
NC(=O)c1ccccc1OCC(=O)c1ccc(Cl)cc1,8,-6,-2,3,2,-4
Cc1nn(C)cc1C=NNC(=O)c1csc2c1CCCC2,x,2,x,x,x,x
Cc1ccc(S(=O)(=O)Nc2nc3ccc(S(C)(=O)=O)cc3s2)cc1,1,40*,2,-3,0,0
COc1cccc(NC(=O)CSc2ccc(-c3ccccn3)nn2)c1,x,76*,x,x,x,x
CCCn1c(N/N=C\C=C\c2ccccc2)nc2c1c(=O)[nH]c(=O)n2C,0,x,70,-4,0,31*
SMILES,Rv3671c inh,PriA SSB inh,Mtb betalactam,Mtb FBA inh,UGM FP inh,GDH-TPI inh
C=Cc1ccc(Cn2ccn3nc(-c4ccc(C)c(C)c4)cc3c2=O)cc1,x,-1,x,x,x,x
O=C(NN=Cc1ccc([N+](=O)[O-])cc1)c1cccc(N2CCCC2=O)c1,x,2,x,x,x,x
CCN(CC)CCNC(=O)c1ccc(NC(=O)/C=C/c2cc(OC)c(OC)c(OC)c2)cc1,-1,5,7,4,-1,36*
CCCCNC(=S)N1CCN(c2ccc(C(C)=O)cc2)CC1,-11,0,4,-1,4,35*
COc1ccc(-c2ccc(S(=O)(=O)N3CCCC3)cc2)cc1,1,-18,-2,24,3,-3
CCCCOCCCn1c(N)c(C(=O)OC(C)COC)c2nc3ccccc3nc21 (stereo not given),9,-3,-13,121*,0,21
O=c1ccc(-c2ccc(F)cc2)nn1CCCNS(=O)(=O)c1cccnc1,x,-12,x,x,x,x
COc1c(C)cc(S(=O)(=O)NCC2CCN(C(C)C)CC2)cc1C,x,-4,x,x,x,x
CCC(C)(C)NC(=O)C(c1ccccc1Cl)N(C(=O)CCC(=O)Nc1cc(C)on1)C1CC1 (stereo not given),-10,49*,6,0,0,14
Cc1occc1C(=O)N/N=C/c1ccc2c(c1)OCO2,-6,i,-6,3,-3,46*
CCCON=C1C(=O)N(c2ccccc2)c2ccccc21,x,-13,x,x,x,x
CC(=O)Nc1cccc(C2=CC(c3ccco3)n3ncnc3N2)c1 (stereo not given),1,x,-8,x,2,x
CN(C)/C=C/C(=O)c1cccc(Cl)c1,-4,5,1,-3,1,42*
O=c1[nH]c(=S)n(-c2ccc(F)cc2)c(O)c1/C=N/N1CCOCC1,-3,x,-7,-1,-3,31*
CC(=NNc1ccc(S(N)(=O)=O)cc1[N+](=O)[O-])c1ccccc1O,x,10,x,x,x,x
Cc1nnsc1C(=O)NCCCn1ccnc1-c1ccccc1,x,1,x,x,x,x
O=C(CN(Cc1ccccc1)S(=O)(=O)c1ccc2c(c1)OCCO2)NN=Cc1ccc(F)cc1,x,3,x,x,x,x
Cc1ccc(-c2nc(C#N)c(NCC3CCCO3)o2)cc1 (stereo not given),1,12,0,180*,-1,6
CN(C)c1ccc(C=NNC(=O)c2ccccc2)cc1,x,5,x,x,x,x
O=C(c1ccco1)N1N=C(c2cccs2)CC1c1cc([N+](=O)[O-])ccc1O (stereo not given),-11,7,-16,-4,2,45*
CNc1cncc(-c2cccc(C(=O)N(C)C)c2)n1,x,x,x,+,x,19
CC(=NOC(=O)C1CCCCC1)c1nccs1,x,x,x,3,x,51*
C=CCn1c(C(C)NC(=O)c2cccc(C)c2)n[nH]c1=S (stereo not given),-8,-4,-9,2,0,10
COc1cc2c(C#N)c(N3CCCCC3)nc(N)c2c(N)n1,2,9,43,4,5,19
O=C(Nc1sc2c(c1C(=O)NCC1CCCO1)CCC2)c1cc(-c2ccccc2)on1 (stereo not given),x,-1,x,x,x,x
SMILES,Rv3671c inh,PriA SSB inh,Mtb betalactam,Mtb FBA inh,UGM FP inh,GDH-TPI inh
O=C(Cl)c1cc(Cl)ccn1,x,83*,x,x,x,x
CC1CCN(C(=O)Cc2cc(=O)[nH]c(SCc3ccccc3)n2)CC1,x,6,x,x,x,x
COC(=O)c1c(C(C)(C)C)oc2c1cc(NS(=O)(=O)c1cccs1)c1ccccc12,x,32,x,x,x,x
CCOc1cc(/C=N/NC(=O)C(=O)N/N=C/c2ccc(O)c(OCC)c2)ccc1O,7,x,-1,-3,-2,51*
O=S(=O)(N/N=C/c1ccc(N2CCOCC2)cc1)c1ccc(Br)cc1,-4,x,-6,1,0,36*
O=C(Nc1onc2c1CCCC2)c1ccc2ncsc2c1,x,2,x,x,x,x
Cc1cc(C)cc(-n2ccnc2SCC(=O)Nc2cccc(Cl)c2)c1,x,47*,x,x,x,x
O=C(Cc1ccc(F)cc1)NC[C@H]1CCCN1c1ccccc1,x,11,x,x,x,x
Cc1ccc2nc3c(cc(C#N)c(=N)n3Cc3cccnc3)c(=O)n2c1,-4,x,0,x,-1,x
Cc1cc(=O)oc(C)c1C(=O)NCCC(C)C,1,-5,-3,0,-2,32*
CCOC(=O)C(=CNc1cc(OC)ccc1-n1cccc1)C(=O)OCC,0,-12,-4,13,0,36*
COCCN1Cc2cc(=O)n3c([nH]c4ccccc43)c2C1=N,4,-3,-2,+,-1,10

# Bioassay records deposited in PubChem by several laboratories.
